Test results from PubChem BioAssay AID1626 (SRMLSC, 2009).
In all, about 220,000 compounds went through this assay and about 2,000 (0.91%) were called active. Roughly 2% stayed inconclusive and do not appear here. Only a sample is shown. Potency and affinity values are given separately. Values without a mark were called inactive. Cut-off read from the data, not from the text of the source: inconclusive = inhibition above about 80% without an active follow-up result; inactive = below that; test concentration not stated here.

Experiment: M. tuberculosis H37Rv growth inhibitors, H37Rv strain (AID 1626);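 note: bacteria incubated seven days before Alamar blue readout; 0% = bacteria only wells and 100% = bacteria with antibiotic wells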
Conditions: hits give high values, concentration not given here

Structure (SMILES) | inhibition [%]
O=C(CNS(=O)(=O)c1ccccc1)Nc1ccc2c(c1)OCO2 | 0.17
O=C(Nc1ccccc1C(=O)N1CCNCC1)c1ccco1 | -1.36
CC1CCc2nn(CC(=O)Nc3c(F)cc(F)cc3Br)cc2C1 (stereo unspecified) | 0.73
Cc1cc(C(=O)N2CCCC(C(=O)c3cccc(C(F)(F)F)c3)C2)nc(C)n1 (stereo unspecified) | -11
COc1ccc(Cl)cc1-c1csc(N)n1 | -2.91
O=C(CSc1nc2ccc([N+](=O)[O-])cc2[nH]1)c1ccc2ccccc2c1 | 13.4
Cc1ccc(NS(=O)(=O)c2cc(C(=O)NCc3ccccn3)ccc2Cl)cc1C | 4.55
CC(=O)Nc1cccc(NC(=O)c2cc(C)on2)c1 | -10.6
CC(=O)c1ccc(NC(=O)Cn2nc(C)c([N+](=O)[O-])c2C)cc1 | 2.02
CN(C)CCN1CC(C(=O)O)CC1=O (stereo unspecified) | -2.28
CN1CCN(S(=O)(=O)c2ccc(-c3noc(C4CCN(S(C)(=O)=O)CC4)n3)cc2)CC1 | -1.89
O=C(Oc1ccc(/C=N/O)cc1)c1ccccc1 | 30.8
O=C(O)c1ccc(N/N=C/c2ccc(OC(=O)c3ccccc3Cl)cc2)cc1 | 4.34
Cn1c(O)c(N=Nc2nc(-c3ccccc3)cs2)c2ccccc21 | 68
CCc1ccc2[nH]c(O)c(N=NC3=NC(=O)CS3)c2c1 | 1.19
COc1ccc(CCNC2CCCCC2)cc1OC | 5.74
O=C(Nc1ccccn1)c1ccc(Br)c(S(=O)(=O)N2CCCCC2)c1 | 4.83
CCCN(N=Nc1cccc([N+](=O)[O-])c1)c1cccc([N+](=O)[O-])c1 | 1.3
O=c1cc(-c2ccccc2)oc2cc(O)cc(O)c12 | 17.6
O=c1cc(-c2ccc(O)cc2)oc2cc(O)cc(O)c12 | -7.5
Cc1cc(OCC(=O)NC(C)C)ccc1Cl | 8.21
Cc1noc(-c2ccc(C(F)(F)F)cc2)c1NC(=O)Nc1ccc(Cl)cc1 | 13.4
O=C(O)c1cccc(Cn2c(Cl)c(/C=N/NC(=O)c3ccc(O)cc3)sc2=O)c1 | -11.5
O=c1[nH]c(SCc2ccc([N+](=O)[O-])cc2)nc2[nH]ncc12 | -6.17
CC[C@H]1CC2CN3CCc4c([nH]c5ccccc45)C(C(=O)OC)(C2)C13 (stereo partly specified) | 0.73
CC[C@H]1CC2CN3CCc4c([nH]c5cc(OC)ccc45)[C@](C(=O)OC)(C2)[C@H]13 | -5.98
